The source of these data is PubChem BioAssay (EPA / NIEHS).

Assay [1] can be described thus: BSK_4H_Eotaxin3: BioMAP Diversity Plus: 4H Assay for Eotaxin 3 Biomarker Activity (AID 2283000; active = hit-call score of the fitted dose curve at least 0.9, where 1 is the maximum; inactive = score below 0.9;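 as to outcome: CCL26 protein level quantified by ELISA in parallel with SRB cytotoxicity check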). As to conditions: primary human endothelial cells (HUVEC); actives raise or lower the signal. The gist of the method: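 ELISA quantitation of CCL26 (Eotaxin-3) protein from chemically dosed human vascular endothelial cells at 24 h; increases and decreases both scored relative to DMSO-treated baseline.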

Read-out in assay [2]: Intercellular Adhesion Molecule 1 (ICAM1), ICAM1 (gene 3383)
In words: BSK_3C_ICAM1: BioMAP Diversity Plus: 3C Assay for Intercellular Adhesion Molecule 1 (ICAM1) Biomarker Activity (AID 2283003; active = hit-call score of the fitted dose curve at least 0.9, where 1 is the maximum; inactive = score below 0.9). As to conditions: primary human endothelial cells (HUVEC); actives raise or lower the signal. The gist of the method:
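Human vascular endothelial primary cells, 3C conditions, 24 h treatment. ICAM-1 by ELISA.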

Assay [3] in a line: BSK_3C_Proliferation: Cell Proliferation Assessment in the BioMAP Diversity Plus: 3C Assay (AID 2283006; active = hit-call score of the fitted dose curve at least 0.9, where 1 is the maximum; inactive = score below 0.9;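 as to AC50: potency may reflect either rise or fall in cell number versus DMSO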). The settings on record: primary human endothelial cells (HUVEC). The gist of the method: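 Proliferation of human vascular endothelial primary cells after 48 h dosing, quantified as SRB-stained protein at 560 nm relative to DMSO.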
For assay [4], the target named is Peroxisome proliferator-activated receptor gamma (Homo sapiens) (UniProt P37231). In words: ATG_PPARg_TRANS: Attagene TRANS-FACTORIAL HepG2 Assay for human Peroxisome Proliferator-activated Receptor-gamma (PPARg) (AID 2283007). The gist of the method:
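Gain-of-signal endpoint relative to DMSO, derived from reporter mRNA levels quantified by RT-PCR and capillary electrophoresis. Cells were HepG2 transiently expressing a chimeric NR-Gal4 construct with GAL4-UAS reporters, exposed to chemicals for 24 h.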

For assay [5], the target named is Nuclear receptor subfamily 1 group I member 2 (Homo sapiens) (UniProt O75469). Description: ATG_PXR_TRANS: Attagene TRANS-FACTORIAL HepG2 Assay for human Pregnane X Receptor (PXR) (AID 2283008). The gist of the method:
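HepG2 cells transiently transfected with multiple reporter units, here a PXR-GAL4 chimera driving a GAL4-UAS reporter; 24 h compound exposure. Reporter mRNA measured by RT-PCR, FAM labelling and capillary electrophoresis; gain of signal fitted against DMSO baseline.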

Assay [6] concerns the target human Peroxisome Proliferator-activated Receptor alpha (PPARa), PPARA (gene 5465) (UniProt Q07869). In words: ATG_PPARa_TRANS: Attagene TRANS-FACTORIAL HepG2 Assay for human Peroxisome Proliferator-activated Receptor alpha (PPARa) (AID 2283001).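 As to AC50: potency for gain of reporter signal over DMSO so agonist or activator.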 The gist of the method: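 Measures transcriptional activity of an exogenous chimeric PPARa-Gal4 protein in transiently transfected HepG2 cells after 24 h dosing. Reporter mRNA quantified via RT-PCR and capillary electrophoresis; DMSO served as negative control.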

The target of assay [7] is human Retinoic Acid Receptor gamma (RARg), RARG (gene 5916) (UniProt P13631). Description: ATG_RARg_TRANS: Attagene TRANS-FACTORIAL HepG2 Assay for human Retinoic Acid Receptor gamma (RARg) (AID 2283009). The gist of the method:
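HepG2, RARg-GAL4 TRANS system, 24 h exposure; reporter mRNA by RT-PCR + CE fluorescence; increase over DMSO.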

Assay [8] concerns the target human Retinoic Acid Receptor beta (RARb), RARB (gene 5915) (UniProt P10826). In words: ATG_RARb_TRANS: Attagene TRANS-FACTORIAL HepG2 Assay for human Retinoic Acid Receptor beta (AID 2283004). The gist of the method:
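Fluorescent capillary-electrophoresis detection of GAL4-UAS reporter mRNA defines the endpoint, with induction over DMSO-treated wells scored as activity. Transiently transfected human hepatoma HepG2 cells expressing exogenous NR–Gal4 proteins are exposed to test chemicals for 24 h.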

The target of assay [9] is Retinoic acid receptor alpha (Homo sapiens) (UniProt P10276). Description: ATG_RARa_TRANS: Attagene TRANS-FACTORIAL HepG2 Assay for human Retinoic Acid Receptor alpha (RARa) (AID 2283005). The gist of the method: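 HepG2 transiently transfected with multiplex GAL4-UAS reporter units including a human RARa–GAL4 chimera; 24 h compound exposure. Reporter mRNA quantified by RT-PCR, 6-FAM labeling and capillary electrophoresis; gain of signal versus DMSO.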
Chain of Retinoic acid receptor alpha (Homo sapiens) (P10276 whole entry, looked up, the tested form may be a part): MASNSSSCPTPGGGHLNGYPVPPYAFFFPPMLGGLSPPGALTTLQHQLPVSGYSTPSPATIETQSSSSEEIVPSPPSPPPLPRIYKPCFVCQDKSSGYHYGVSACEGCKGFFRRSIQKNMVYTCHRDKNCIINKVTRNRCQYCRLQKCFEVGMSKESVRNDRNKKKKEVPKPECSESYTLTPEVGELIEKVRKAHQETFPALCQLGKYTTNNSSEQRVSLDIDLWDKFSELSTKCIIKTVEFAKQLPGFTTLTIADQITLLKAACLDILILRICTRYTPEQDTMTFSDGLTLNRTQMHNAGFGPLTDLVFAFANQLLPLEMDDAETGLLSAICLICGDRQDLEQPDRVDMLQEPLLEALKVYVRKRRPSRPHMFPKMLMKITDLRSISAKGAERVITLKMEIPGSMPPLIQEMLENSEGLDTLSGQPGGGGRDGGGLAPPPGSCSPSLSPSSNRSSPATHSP

For assay [10], the target named is human Peroxisome Proliferator-activated Receptor delta (PPARd), PPARD (gene 5467) (UniProt Q03181). In words: ATG_PPARd_TRANS: Attagene TRANS-FACTORIAL HepG2 Assay for human Peroxisome Proliferator-activated Receptor delta (PPARd) (AID 2283002). The gist of the method: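 HepG2 cells transiently transfected with GAL4-UAS multiplexed reporter units driven by exogenous chimeric NR-GAL4 proteins; 24 h compound exposure. Reporter mRNA measured by RT-PCR, 6-FAM primer extension, HpaI digestion and capillary electrophoresis; gain of signal fitted relative to DMSO.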
Chain of human Peroxisome Proliferator-activated Receptor delta (PPARd), PPARD (gene 5467) (Q03181 whole entry, looked up, the tested form may be a part): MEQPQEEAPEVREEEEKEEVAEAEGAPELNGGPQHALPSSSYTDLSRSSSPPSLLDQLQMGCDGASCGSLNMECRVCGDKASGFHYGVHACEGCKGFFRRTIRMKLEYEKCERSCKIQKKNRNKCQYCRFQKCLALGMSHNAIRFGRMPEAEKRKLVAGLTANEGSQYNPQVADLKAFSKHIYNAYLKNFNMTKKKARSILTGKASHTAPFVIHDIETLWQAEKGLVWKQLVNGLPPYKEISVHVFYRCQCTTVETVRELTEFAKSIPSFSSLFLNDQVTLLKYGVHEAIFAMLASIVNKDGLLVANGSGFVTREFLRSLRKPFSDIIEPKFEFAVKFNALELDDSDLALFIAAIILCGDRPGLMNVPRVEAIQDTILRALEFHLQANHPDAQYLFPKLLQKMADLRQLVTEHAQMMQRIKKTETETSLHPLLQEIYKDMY

Values joined by “and” are separate entries in the source; they are usually repeats but may differ in a detail not shown here. Equal entries are not always repeated. Results filed as inconclusive are left out. Active and inactive are the calls of the source. The calls were made as follows, unless noted: active = hit-call score of the fitted dose curve at least 0.9, where 1 is the maximum; inconclusive = response in the unintended direction; inactive = score below 0.9.

Chain of human Peroxisome Proliferator-activated Receptor alpha (PPARa), PPARA (gene 5465) (Q07869 whole entry, looked up, the tested form may be a part): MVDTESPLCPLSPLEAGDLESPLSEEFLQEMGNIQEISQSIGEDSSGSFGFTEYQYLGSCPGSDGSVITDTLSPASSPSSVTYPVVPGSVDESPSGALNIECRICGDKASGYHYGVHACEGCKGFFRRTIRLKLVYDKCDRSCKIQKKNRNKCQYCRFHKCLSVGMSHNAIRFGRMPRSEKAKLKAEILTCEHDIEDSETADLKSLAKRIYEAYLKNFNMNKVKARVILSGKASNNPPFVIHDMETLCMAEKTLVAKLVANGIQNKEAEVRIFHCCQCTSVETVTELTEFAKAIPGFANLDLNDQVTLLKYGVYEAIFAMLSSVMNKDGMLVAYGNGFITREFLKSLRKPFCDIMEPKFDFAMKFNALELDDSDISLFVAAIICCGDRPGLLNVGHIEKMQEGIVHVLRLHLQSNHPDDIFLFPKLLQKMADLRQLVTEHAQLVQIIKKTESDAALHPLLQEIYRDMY
Chain of Peroxisome proliferator-activated receptor gamma (Homo sapiens) (P37231 whole entry, looked up, the tested form may be a part): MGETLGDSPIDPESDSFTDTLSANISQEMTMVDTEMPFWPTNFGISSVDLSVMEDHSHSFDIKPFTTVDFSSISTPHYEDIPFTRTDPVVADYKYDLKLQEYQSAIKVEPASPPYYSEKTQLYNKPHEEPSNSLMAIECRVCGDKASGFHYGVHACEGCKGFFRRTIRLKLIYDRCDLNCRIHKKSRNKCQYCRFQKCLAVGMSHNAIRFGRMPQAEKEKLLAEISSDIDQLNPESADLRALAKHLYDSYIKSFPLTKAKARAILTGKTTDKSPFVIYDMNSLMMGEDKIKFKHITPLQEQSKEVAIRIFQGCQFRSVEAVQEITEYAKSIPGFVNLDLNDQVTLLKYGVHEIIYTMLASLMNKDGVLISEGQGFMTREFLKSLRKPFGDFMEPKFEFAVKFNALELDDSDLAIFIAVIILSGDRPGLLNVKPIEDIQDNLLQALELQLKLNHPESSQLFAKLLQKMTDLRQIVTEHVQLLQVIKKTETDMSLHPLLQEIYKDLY
Chain of human Retinoic Acid Receptor gamma (RARg), RARG (gene 5916) (P13631 whole entry, looked up, the tested form may be a part): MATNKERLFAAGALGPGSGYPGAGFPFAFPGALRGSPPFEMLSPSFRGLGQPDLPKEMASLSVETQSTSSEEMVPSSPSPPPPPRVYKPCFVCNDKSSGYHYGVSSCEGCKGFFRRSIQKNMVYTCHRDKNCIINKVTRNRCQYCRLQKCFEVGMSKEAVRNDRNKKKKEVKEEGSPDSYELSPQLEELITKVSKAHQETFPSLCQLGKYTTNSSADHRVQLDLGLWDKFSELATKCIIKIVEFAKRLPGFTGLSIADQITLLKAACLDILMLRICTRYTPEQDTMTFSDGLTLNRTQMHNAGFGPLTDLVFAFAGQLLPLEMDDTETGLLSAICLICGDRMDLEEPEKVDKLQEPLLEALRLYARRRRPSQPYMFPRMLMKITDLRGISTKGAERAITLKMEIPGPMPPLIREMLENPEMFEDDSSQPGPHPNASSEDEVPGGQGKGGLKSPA
Chain of human Retinoic Acid Receptor beta (RARb), RARB (gene 5915) (P10826 whole entry, looked up, the tested form may be a part): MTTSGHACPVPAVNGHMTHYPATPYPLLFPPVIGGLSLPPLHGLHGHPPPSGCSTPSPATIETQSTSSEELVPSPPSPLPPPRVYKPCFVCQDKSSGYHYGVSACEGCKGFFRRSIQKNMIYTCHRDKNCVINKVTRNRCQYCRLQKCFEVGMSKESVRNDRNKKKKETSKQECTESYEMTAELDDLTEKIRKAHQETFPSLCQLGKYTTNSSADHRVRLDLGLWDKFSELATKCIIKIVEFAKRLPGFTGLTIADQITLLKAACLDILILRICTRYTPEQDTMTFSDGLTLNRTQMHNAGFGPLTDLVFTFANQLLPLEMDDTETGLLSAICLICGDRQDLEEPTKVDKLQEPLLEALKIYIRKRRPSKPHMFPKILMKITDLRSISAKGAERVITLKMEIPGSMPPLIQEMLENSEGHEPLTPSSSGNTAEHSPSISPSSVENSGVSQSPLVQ
Chain of Nuclear receptor subfamily 1 group I member 2 (Homo sapiens) (O75469 whole entry, looked up, the tested form may be a part): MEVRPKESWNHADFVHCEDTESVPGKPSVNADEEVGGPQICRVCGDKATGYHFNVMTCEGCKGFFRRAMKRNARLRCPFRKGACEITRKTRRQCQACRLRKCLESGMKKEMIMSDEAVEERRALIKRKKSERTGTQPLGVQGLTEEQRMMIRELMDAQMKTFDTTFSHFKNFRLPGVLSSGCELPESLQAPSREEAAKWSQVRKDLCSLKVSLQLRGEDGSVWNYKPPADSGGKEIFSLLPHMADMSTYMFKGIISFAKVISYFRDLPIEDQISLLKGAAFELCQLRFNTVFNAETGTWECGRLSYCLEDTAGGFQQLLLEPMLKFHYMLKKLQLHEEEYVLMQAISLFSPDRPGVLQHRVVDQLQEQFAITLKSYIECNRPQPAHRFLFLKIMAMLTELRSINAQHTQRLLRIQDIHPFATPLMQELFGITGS

Consider `CC(C)(C)c1cc(CCC(=O)NCCCCCCNC(=O)CCc2cc(C(C)(C)C)c(O)c(C(C)(C)C)c2)cc(C(C)(C)C)c1O`, for which the outcome in assay [1], in [2], in [3] and in [4] was inactive. Further, the AC50 (in general, the concentration giving half of the maximal activity seen) in assay [5] was 82.3 nM (active).

As for `CC(C)CCCC(C)CCO` (centres undefined), the AC50 in assay [1] was 36.5 µM (active); in assay [2], 35.5 µM (active); in assay [3], 30.4 µM (active). Also, the outcome in assay [6] and in [4] was inactive.

As for `NC(=O)C(F)(F)C(F)(F)C(F)(F)C(F)F`, the outcome in assay [1], in [6], in assay [2], in [3], in [4] and in [5] was inactive.

As for `FC(F)(F)C(F)(F)C(F)(F)C(F)(F)C(F)(F)C(F)(F)C(F)(F)CCI`, the result in [1], in assay [6], in assay [2], in assay [3] and in assay [5] was inactive.

Take `C=CC(=O)OCC(F)(F)C(F)(F)C(F)(F)C(F)(F)C(F)(F)C(F)(F)C(F)(F)C(F)F`: the result in [1], in assay [6], in assay [2] and in assay [5] was inactive. The AC50 in assay [3] is 20.8 µM (active) and 24.1 µM (active); in [4], 37.6 µM (active).

With `O=C(O)C(F)(F)OC(F)(F)C(F)(F)OC(F)(F)C(F)(F)OC(F)(F)F`, the result in assay [1], in assay [2], in assay [3], in [5] and in [7] was inactive. Besides, the AC50 is 15.4 µM (active) in [6] and 17.9 µM (active) in [4].

Regarding `O=C(F)C1(F)C(F)(F)C(F)(F)C(F)(F)C(F)(F)C1(F)F`, the result in assay [1], in assay [2], in assay [8], in assay [9], in assay [3] and in assay [4] was inactive.

Take `CCCCCCCCCCCCCCCCC`: the result in assay [6] was inactive.

Take `OCCCC(F)(F)C(F)(F)C(F)(F)C(F)(F)C(F)(F)C(F)(F)C(F)(F)C(F)(F)F`: the AC50 in assay [1] was 18.9 µM (active) and 31.8 µM (active); in [2] it was 22.4 µM (active) and 45.5 µM (active); in [3], 7.56 µM (active) and 9.56 µM (active). The molecule was called inactive in assay [10], in assay [8], in assay [9], in assay [4], in [5] and in assay [7].

As for `FC(F)(F)C(F)(F)C(F)(F)CC1CO1` (centres undefined), the result in [1], in [6], in [2], in assay [3], in assay [4] and in assay [5] was inactive.

With `CC(C)(C)C(=O)C1C(=O)c2ccccc2C1=O`, the outcome in assay [6], in [10], in assay [8], in assay [9] and in assay [7] was inactive. In addition, the figures for the AC50 in [4] and in assay [5] were 28 µM (active) and 22400 nM (active), respectively.

For `CC(C)C(=O)OCc1ccccc1`, the molecule was called inactive in [6].

Regarding `CCCCCCCCCCCCC[N+](C)(C)Cc1ccccc1`, the molecule was classed as inactive in [6], in assay [10], in [8], in assay [9], in assay [4] and in assay [5].

For the molecule `CC1=CCC(=O)O1`, the molecule was called inactive in assay [6], in assay [10], in assay [8], in assay [9] and in assay [4].

Regarding `O=C=Nc1cccc2c(N=C=O)cccc12`, the result in [1], in assay [10], in [2], in assay [8], in [3] and in assay [4] was inactive. Moreover, the AC50 in assay [5] is 628 nM (active).

Regarding `O=C(O)C(F)(F)C(F)(F)C(F)(F)C(=O)O`, the result in [1], in assay [6], in assay [2], in [3] and in [7] was inactive. In assay [4], the AC50 is 84.1 µM (active).

On to `O=C1C=CC(=O)N1c1ccccc1`, for which the molecule was classed as inactive in assay [6], in assay [10], in assay [8], in assay [9] and in assay [4].

In the case of `Brc1nc2ccccc2s1`, the result in assay [1], in assay [6], in assay [2] and in assay [3] was inactive. For the same molecule, the AC50 in assay [4] was 23.5 µM (active).

Turning to `COc1ccccc1C=O`, the molecule was called inactive in assay [6] and in assay [10].

For the molecule `C=CC(=O)OCC(F)(F)C(F)(F)C(F)(F)COC(=O)C=C`, the AC50 in [1] is 9.89 µM (active) and 8.33 µM (active); in assay [2] it was 46.5 µM (active); in assay [3], 8.32 µM (active) and 9.46 µM (active); in assay [4] it was 2.69 µM (active). Besides, the molecule was classed as inactive in [6] and in assay [7].

`CCOC(=O)CC(=O)C(F)(F)C(F)(F)F`: the outcome in [1], in assay [2], in [3], in [4] and in assay [7] was inactive.

With `Cc1cc(O)c(C(C)(C)C)cc1C(C)(C)C`, the AC50 in assay [1] is 4.12 µM (active); in assay [2], 8.46 µM (active); in assay [3], 2.36 µM (active); in assay [5] it was 3470 nM (active). Further, the molecule was classed as inactive in assay [10], in [8], in assay [9], in assay [4] and in [7].

For `Oc1ccc2c(c1)CCC2`, the molecule was called inactive in [6], in assay [10], in assay [8], in assay [9], in [4] and in assay [7].

Consider `CCCCCC/C=C/CCCCCCCC(=O)O`, for which the AC50 in assay [6] is 37.6 µM (active). In addition, the call in assay [10], in [4] and in assay [7] was inactive.

In the case of `N#Cc1ccccc1O`, the molecule was called inactive in assay [6], in assay [9], in assay [4] and in [7].

For `C=C(C)CCCC`, the outcome in [6], in assay [8], in [9] and in assay [7] was inactive.

With `CC(=O)c1ccccc1N`, the call in assay [6], in assay [10] and in assay [5] was inactive.

`CC(C)OC=O`: the outcome in assay [6] and in assay [4] was inactive.

Regarding `CC(C)CC=C(C=O)c1ccccc1`, the molecule was called inactive in [6] and in [10]. The values for the AC50 in [4] and in assay [5] were 39.5 µM (active) and 891 nM (active), respectively.

`C#CC(O)CCC` (centres undefined): the molecule was called inactive in assay [6], in assay [8] and in [4].

As to `c1ccc(C[P+](c2ccccc2)(c2ccccc2)c2ccccc2)cc1`, the molecule was classed as inactive in [6], in assay [8], in assay [9], in [4] and in assay [7].

On to `CSc1ccc(O)cc1C`, for which the molecule was called inactive in assay [6], in assay [8], in assay [4] and in assay [7].
